# Assay results: PubChem BioAssay (EPA / NIEHS)
# “And” between values parts separate entries of the source, which are not always exact repeats. Identical values can stand only once. Results filed as inconclusive are left out. Some structures have more than one record in an assay (separate samples or runs), and their calls can disagree. The source made the active and inactive calls. How the source made its calls: active means hit-call score of the fitted dose curve at least 0.9, where 1 is the maximum; inconclusive means response in the unintended direction; inactive means score below 0.9.
# Columns and labels:
# [1] = target: chimpanzee Androgen Receptor (AR), AR (gene 747460) (UniProt O97775); assay: NVS_NR_cAR: NovaScreen (NVS) Nuclear Receptor Binding Assay for chimpanzee Androgen Receptor (AR) (AID 2283346);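 further: radioligand displacement from AR measured by scintillation counting in a cell-free assay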
# Outline: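 Cell-free radioligand displacement using receptor protein extracted from Sf9/Sf21 cells; bound radioligand measured by scintillation counting 72 hours after chemical dosing. Loss of signal versus DMSO baseline indicates binding; primary screen single-concentration in duplicate at 25 uM, actives followed in concentration series.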
# [2] = target: rat Mineralocorticoid Receptor (MR), Nr3c2 (gene 25672) (UniProt P22199); assay: NVS_NR_rMR: NovaScreen (NVS) Nuclear Receptor Binding Assay for rat Mineralocorticoid Receptor (MR) (AID 2283355)
# Outline: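 Single-concentration duplicate screen (25 uM) of radioligand binding in adrenalectomized rat brain supernatant; scintillation detection 24 h after dosing. Positive and negative controls ran on each plate, and confirmed actives went to concentration-response.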
# [3] = target: human Peroxisome Proliferator-activated Receptor alpha (PPARa), PPARA (gene 5465) (UniProt Q07869); assay: NVS_NR_hPPARa: NovaScreen (NVS) Nuclear Receptor Binding Assay for human Peroxisome Proliferator-activated Receptor alpha (PPARa) (AID 2283359);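 further: activity means loss of TR-FRET signal versus DMSO baseline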
# Outline: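 One-hour incubation, cell-free extracted protein, TR-FRET binding readout; signal loss vs DMSO scored. Screen: 25 uM duplicates, confirmatory dose series for actives.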
# [4] = target: Retinoic acid receptor alpha (Homo sapiens) (UniProt P10276); assay: NVS_NR_hRARa_Agonist: NovaScreen (NVS) Nuclear Receptor Binding Assay for human Retinoic Acid Alpha Receptor Agonism (RAR) (AID 2283361)
# Outline: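 Compounds screened at 25 uM, duplicate, then in concentration series if active. Detection: TR-FRET gain of signal versus DMSO after 2 h with cell-free extracted RARα.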
# [5] = target: Estrogen receptor (Homo sapiens) (UniProt P03372); assay: NVS_NR_hER: NovaScreen (NVS) Nuclear Receptor Binding Assay for human Estrogen Receptor (ER) (AID 2283348)
# Outline: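 Radiodetection of ligand displacement in a lysate-based, cell-free format using MCF7 extracts, read at 18 hours. Duplicate 25 uM primary testing, then concentration series for actives.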
# [6] = target: bovine Estrogen Receptor (ER), ESR1 (gene 407238) (UniProt P49884); assay: NVS_NR_bER: NovaScreen (NVS) Nuclear Receptor Binding Assay for bovine Estrogen Receptor (ER) (AID 2283345);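 further: actives lower the bound radioligand count which means they displace the ER ligand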
# Outline: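 Cell-free radioligand binding with receptor from bovine uterine membranes, read by scintillation counting 18 h after dosing. Loss of specific binding was scored against DMSO; primary screen at 25 uM in duplicate, actives then run as concentration series.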
# PGR (gene 5241) = PGR (gene 5241) (UniProt P06401); assay: NVS_NR_hPR: NovaScreen (NVS) Nuclear Receptor Binding Assay for human Progestron Receptor (PR) (AID 2283360)
# Outline: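 Cell-free radioligand binding using receptor protein extracted from T47D cells, read by scintillation counting 18 hours after dosing. Loss of signal relative to DMSO baseline indicates displacement; primary screen single concentration 25 uM in duplicate, actives followed in concentration series.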
# [7] = target: Estrogen receptor (Homo sapiens) (UniProt P03372); assay: OT_ER_ERaERa_1440: Odyssey Thera (OT) 24-hour HEK293T Protein-Complementation Assay for Estrogen Receptor-alpha/-alpha Homodimer (AID 2283349);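 further: hits raise fluorescence above DMSO for agonists and antagonists alike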
# Outline: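 Stably transfected HEK293T; ERα LBD homodimer PCA. 24 h dosing, fluorescence intensity read, gain-of-signal vs DMSO.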
# [8] = target: Estrogen receptor (Homo sapiens) (UniProt P03372); assay: OT_ER_ERaERa_0480: Odyssey Thera (OT) 8-hour HEK293T Protein-Complementation Assay for Estrogen Receptor-alpha/-alpha Homodimer (AID 2283351);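 further: rise in fluorescence from reassembled reporter fragments on ERα LBD homodimer in nucleus or whole cell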
# Outline: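 Read-out: fluorescence intensity rise relative to DMSO, nuclear for agonists, nuclear plus cytoplasmic for antagonists. Construct is the ERα LBD (aa 310-547) homodimer fragment-complementation pair, stably expressed in HEK293T; exposure 8 h.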
# [9] = target: Androgen Receptor/SRC-1 Co-activator, AR (gene 367) (UniProt P10275); assay: OT_AR_ARSRC1_0960: Odyssey Thera (OT) 16-hour HEK293T Protein-Complementation Assay for Androgen Receptor/SRC-1 Co-activator (AID 2283353);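 further: actives raise the signal above DMSO so potency reflects increased AR and SRC-1 complex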
# Outline: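 Readout: 488 nm nuclear-to-cytoplasmic fluorescence ratio from imaging of at least 400 cells per image, 16 h post-dose. Reporter is Venus YFP complementation between AR and SRC-1 fusions, stably expressed in HEK293T; activity scored upward relative to DMSO.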
# [10] = target: Androgen Receptor/SRC-1 Co-activator, AR (gene 367) (UniProt P10275); assay: OT_AR_ARSRC1_0480: Odyssey Thera (OT) 8-hour HEK293T Protein-Complementation Assay for Androgen Receptor/SRC-1 Co-activator (AID 2283354);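 further: hits raise the complementation signal above DMSO so AC50 marks enhancers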
# Outline: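 After 8 h dosing, stably expressing HEK293T cells with split-Venus AR/SRC-1 fusions were imaged (488, 635nm). The 488nm N/C ratio per image gave the endpoint, analysed in the positive direction against DMSO.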
# [11] = target: T1, Estrogen receptor (Homo sapiens) + Estrogen receptor beta (Homo sapiens) (UniProt P03372+Q92731); assay: OT_ER_ERaERb_1440: Odyssey Thera (OT) 24-hour HEK293T Protein-Complementation Assay for Estrogen Receptor-alpha/-beta Homodimer (AID 2283356);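 further: heteromer of ER alpha and ER beta binding domains; hits raise reporter fluorescence and both agonists and antagonists give an increase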
# Outline: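 Fragment complementation between ER alpha (310-547) and ER beta (263-489) ligand-binding domains in HEK293T cells; signal read 24 h post-dosing by laser scanning cytometer. Gain of fluorescence relative to DMSO fitted.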
# [12] = target: Estrogen receptor beta (Homo sapiens) (UniProt Q92731); assay: OT_ER_ERbERb_0480: Odyssey Thera (OT) 8-hour HEK293T Protein-Complementation Assay for Estrogen Receptor-beta/-beta Homodimer (AID 2283357);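 further: active means signal gain over DMSO baseline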
# Outline: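 Fluorescence gain from complemented reporter fragments on ER-beta LBD homodimer in HEK293T was quantified against DMSO controls after 8 h treatment, fixation in 4% formaldehyde and Draq5 staining.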
# [13] = target: T1, Estrogen receptor (Homo sapiens) + Estrogen receptor beta (Homo sapiens); assay: OT_ER_ERaERb_0480: Odyssey Thera (OT) 8-hour HEK293T Protein-Complementation Assay for Estrogen Receptor-alpha/-beta Heterodimer (AID 2283352)
# Outline: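 Fluorescence increase from reconstituted reporter fragments, quantified by laser scanning cytometer, reflects ER-alpha/ER-beta heterodimer formation in human HEK293T cells. Exposure 8 h; positive-direction fitting against DMSO vehicle.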
# [14] = target: human Thyroid Receptor Alpha (TRa), THRA (gene 7067) (UniProt P10827); assay: NVS_NR_hTRa_Antagonist: NovaScreen (NVS) Nuclear Receptor Binding Assay for human Thyroid Receptor Alpha Antagonism (TRa) (AID 2283362);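 further: activity is loss of signal relative to DMSO baseline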
# Outline: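 Actives from a duplicate 25 uM single-point screen were retested in concentration series. The cell-free antagonist-format binding assay was read by AlphaLISA chemiluminescence at 1 h, scored as signal loss relative to DMSO.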
# Androgen Receptor/SRC-1 Co-activator, AR (gene 367), sequence (P10275 whole entry, looked up, the tested form may be a part): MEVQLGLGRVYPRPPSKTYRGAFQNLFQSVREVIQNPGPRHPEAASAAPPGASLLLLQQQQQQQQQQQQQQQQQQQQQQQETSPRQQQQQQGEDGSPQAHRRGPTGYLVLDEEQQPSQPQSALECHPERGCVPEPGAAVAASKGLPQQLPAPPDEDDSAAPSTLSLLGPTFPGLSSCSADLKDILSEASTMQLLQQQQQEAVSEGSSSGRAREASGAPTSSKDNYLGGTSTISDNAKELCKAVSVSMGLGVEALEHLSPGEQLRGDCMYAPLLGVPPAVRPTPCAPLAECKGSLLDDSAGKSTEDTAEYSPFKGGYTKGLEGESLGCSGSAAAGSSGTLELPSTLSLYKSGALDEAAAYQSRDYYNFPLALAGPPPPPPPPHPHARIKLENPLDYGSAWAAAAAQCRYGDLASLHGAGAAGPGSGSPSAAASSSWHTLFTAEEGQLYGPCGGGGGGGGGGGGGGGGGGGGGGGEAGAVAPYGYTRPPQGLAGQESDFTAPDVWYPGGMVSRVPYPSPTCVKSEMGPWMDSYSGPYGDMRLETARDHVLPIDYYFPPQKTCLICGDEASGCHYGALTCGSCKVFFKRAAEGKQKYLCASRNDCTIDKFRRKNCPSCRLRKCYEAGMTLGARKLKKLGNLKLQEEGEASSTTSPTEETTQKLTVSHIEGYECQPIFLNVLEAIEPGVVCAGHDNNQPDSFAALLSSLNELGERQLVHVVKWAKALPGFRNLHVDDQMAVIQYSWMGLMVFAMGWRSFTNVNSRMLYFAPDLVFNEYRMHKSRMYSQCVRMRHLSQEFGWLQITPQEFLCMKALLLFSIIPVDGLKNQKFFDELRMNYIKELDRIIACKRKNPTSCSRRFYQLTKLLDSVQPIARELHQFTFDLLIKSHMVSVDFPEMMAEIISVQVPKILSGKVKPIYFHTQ
# human Peroxisome Proliferator-activated Receptor alpha (PPARa), PPARA (gene 5465), sequence (Q07869 whole entry, looked up): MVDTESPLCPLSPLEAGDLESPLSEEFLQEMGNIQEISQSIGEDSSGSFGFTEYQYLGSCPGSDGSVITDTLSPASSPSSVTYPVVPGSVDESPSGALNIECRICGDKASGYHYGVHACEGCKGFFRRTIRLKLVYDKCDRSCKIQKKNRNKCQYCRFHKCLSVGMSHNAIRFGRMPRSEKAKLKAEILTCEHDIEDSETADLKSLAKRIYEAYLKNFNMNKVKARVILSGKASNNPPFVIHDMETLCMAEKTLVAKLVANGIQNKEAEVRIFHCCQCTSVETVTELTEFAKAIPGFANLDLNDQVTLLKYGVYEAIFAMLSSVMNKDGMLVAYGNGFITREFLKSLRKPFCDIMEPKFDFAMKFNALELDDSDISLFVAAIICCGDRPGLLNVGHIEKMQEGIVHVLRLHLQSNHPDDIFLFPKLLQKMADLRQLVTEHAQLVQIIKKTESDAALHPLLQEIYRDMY
# Estrogen receptor beta (Homo sapiens), sequence (Q92731 whole entry, looked up, the tested form may be a part): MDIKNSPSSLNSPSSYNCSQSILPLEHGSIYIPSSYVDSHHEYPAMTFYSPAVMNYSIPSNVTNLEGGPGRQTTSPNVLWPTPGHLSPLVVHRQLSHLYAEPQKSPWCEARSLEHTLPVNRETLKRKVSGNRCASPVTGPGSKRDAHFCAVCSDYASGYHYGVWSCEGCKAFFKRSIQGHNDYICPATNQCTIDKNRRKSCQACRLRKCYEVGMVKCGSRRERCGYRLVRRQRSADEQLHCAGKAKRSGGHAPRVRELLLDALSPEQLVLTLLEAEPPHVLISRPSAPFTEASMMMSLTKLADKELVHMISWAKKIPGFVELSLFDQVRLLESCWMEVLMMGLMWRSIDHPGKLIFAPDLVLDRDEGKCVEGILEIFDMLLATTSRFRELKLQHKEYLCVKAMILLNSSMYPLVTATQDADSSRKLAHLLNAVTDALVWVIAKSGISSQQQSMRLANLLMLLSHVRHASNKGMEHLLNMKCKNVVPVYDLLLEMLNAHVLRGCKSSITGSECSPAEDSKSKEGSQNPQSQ
# T1 sequence (P03372 whole entry, looked up, the tested form may be a part): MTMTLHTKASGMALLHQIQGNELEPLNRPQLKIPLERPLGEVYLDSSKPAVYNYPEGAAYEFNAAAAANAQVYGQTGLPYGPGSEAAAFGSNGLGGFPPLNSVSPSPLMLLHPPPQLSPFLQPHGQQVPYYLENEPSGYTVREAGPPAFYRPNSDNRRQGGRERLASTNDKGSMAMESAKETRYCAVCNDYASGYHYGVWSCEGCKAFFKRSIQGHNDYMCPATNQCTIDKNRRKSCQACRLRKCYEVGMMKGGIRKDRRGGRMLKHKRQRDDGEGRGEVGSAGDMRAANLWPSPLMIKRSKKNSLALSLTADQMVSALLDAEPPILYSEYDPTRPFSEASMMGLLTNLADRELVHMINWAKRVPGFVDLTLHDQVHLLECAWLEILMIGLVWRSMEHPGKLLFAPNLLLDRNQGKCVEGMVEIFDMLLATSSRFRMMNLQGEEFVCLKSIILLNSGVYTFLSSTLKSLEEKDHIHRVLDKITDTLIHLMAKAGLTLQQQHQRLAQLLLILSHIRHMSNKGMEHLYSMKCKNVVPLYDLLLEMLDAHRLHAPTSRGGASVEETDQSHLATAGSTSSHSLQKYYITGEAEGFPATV
# T1 sequence (Q92731 whole entry, looked up, the tested form may be a part): as the sequence (Q92731 whole entry, looked up, the tested form may be a part) above
# Estrogen receptor (Homo sapiens), sequence (P03372 whole entry, looked up, the tested form may be a part): as the sequence (P03372 whole entry, looked up, the tested form may be a part) above
# chimpanzee Androgen Receptor (AR), AR (gene 747460), sequence (O97775 whole entry, looked up): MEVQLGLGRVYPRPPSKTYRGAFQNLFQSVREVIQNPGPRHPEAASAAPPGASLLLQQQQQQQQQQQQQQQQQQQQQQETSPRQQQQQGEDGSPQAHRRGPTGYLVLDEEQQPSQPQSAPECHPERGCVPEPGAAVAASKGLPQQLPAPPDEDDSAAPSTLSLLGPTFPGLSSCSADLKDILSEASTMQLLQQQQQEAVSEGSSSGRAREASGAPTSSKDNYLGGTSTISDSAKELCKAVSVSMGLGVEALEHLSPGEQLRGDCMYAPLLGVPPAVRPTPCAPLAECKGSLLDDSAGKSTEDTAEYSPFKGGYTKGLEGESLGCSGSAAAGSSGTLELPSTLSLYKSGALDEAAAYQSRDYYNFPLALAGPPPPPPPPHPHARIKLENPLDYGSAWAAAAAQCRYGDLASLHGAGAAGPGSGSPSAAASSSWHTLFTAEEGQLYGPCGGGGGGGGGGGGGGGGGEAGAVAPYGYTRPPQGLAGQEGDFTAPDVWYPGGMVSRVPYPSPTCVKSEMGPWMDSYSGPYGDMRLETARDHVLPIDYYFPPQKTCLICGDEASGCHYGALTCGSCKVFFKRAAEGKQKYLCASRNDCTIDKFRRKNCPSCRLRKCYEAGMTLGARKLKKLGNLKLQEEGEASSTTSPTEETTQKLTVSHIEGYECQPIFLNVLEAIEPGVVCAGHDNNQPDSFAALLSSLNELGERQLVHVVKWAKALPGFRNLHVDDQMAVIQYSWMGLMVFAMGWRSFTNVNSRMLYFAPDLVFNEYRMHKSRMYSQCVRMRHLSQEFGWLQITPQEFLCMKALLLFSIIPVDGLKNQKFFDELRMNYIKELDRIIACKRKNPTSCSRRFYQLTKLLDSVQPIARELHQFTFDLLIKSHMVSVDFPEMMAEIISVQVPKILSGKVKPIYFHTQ
# Retinoic acid receptor alpha (Homo sapiens), sequence (P10276 whole entry, looked up): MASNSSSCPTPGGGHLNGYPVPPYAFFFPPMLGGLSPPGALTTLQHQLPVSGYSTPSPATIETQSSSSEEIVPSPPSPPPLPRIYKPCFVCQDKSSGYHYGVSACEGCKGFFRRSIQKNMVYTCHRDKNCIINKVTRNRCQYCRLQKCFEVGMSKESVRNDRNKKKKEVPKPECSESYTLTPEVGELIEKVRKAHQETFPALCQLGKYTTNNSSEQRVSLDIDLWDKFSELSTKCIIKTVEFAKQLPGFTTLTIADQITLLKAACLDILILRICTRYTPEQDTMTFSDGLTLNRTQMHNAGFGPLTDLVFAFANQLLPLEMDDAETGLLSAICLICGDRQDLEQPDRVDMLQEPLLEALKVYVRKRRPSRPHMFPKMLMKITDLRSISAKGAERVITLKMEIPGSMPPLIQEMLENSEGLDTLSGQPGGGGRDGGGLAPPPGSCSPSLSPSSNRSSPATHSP
# PGR (gene 5241), sequence (P06401 whole entry, looked up): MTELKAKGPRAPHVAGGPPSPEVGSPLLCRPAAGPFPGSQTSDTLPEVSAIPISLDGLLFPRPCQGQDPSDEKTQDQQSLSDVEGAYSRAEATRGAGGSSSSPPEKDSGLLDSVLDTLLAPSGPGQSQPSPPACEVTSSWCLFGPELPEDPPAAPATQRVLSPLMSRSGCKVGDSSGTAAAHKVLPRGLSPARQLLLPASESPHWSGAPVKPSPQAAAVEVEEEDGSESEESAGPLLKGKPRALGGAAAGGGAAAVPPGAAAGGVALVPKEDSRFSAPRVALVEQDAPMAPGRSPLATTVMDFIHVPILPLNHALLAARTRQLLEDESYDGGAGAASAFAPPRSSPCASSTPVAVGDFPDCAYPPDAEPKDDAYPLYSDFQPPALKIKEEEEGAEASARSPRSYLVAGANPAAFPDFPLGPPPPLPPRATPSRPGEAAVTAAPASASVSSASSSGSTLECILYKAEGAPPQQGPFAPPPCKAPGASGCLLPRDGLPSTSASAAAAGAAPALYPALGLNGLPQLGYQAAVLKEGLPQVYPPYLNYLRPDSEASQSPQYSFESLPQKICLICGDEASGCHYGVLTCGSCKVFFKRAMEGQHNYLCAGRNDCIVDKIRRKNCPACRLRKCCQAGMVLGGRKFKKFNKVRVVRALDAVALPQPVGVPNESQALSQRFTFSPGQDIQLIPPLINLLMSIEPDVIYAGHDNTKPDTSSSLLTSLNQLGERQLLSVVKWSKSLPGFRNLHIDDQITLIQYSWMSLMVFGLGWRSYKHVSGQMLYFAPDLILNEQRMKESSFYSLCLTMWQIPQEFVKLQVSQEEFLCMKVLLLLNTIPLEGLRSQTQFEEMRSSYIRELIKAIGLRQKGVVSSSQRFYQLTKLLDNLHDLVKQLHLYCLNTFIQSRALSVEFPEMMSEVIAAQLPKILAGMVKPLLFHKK
smiles,measurement,setting,value
COc1cc(-c2ccc(N)c(OC)c2)ccc1N,AC50,[1],18.5 µM (active) and 25 µM (active)
same,outcome,[2],inactive
same,AC50,[3],14.1 µM (active)
same,outcome,[3],inactive
same,outcome,[4],inactive
O=C(CCl)CCl,outcome,[5],inactive
CCCCCCCCCl,outcome,[1],inactive
Nc1ccc(-c2ccc(N)c(Cl)c2)cc1Cl,outcome,[6],inactive
same,AC50,PGR (gene 5241),41.1 µM (active)
Cl/C=C\C[N+]12CN3CN(CN(C3)C1)C2,AC50,[1],1.43 µM (active)
same,outcome,[7],inactive
same,outcome,[8],inactive
same,AC50,[9],76.6 µM (active)
same,AC50,[10],91.5 µM (active)
same,AC50,[11],11.6 µM (active)
same,outcome,[12],inactive
CC1(C)Cc2cccc(O)c2O1,outcome,[8],inactive
same,outcome,[13],inactive
same,outcome,[11],inactive
same,outcome,[12],inactive
O=c1[nH]c(=O)[nH]c(=O)[nH]1,outcome,[9],inactive
same,outcome,[10],inactive
same,outcome,[12],inactive
CCCCOCCOC(C)=O,outcome,[8],inactive
O=[N+]([O-])c1ccc(O)c([N+](=O)[O-])c1,outcome,[8],inactive
same,outcome,[13],inactive
same,outcome,[9],inactive
same,outcome,[10],inactive
same,outcome,[11],inactive
C=CC#N,outcome,[8],inactive
same,outcome,[13],inactive
same,outcome,[11],inactive
same,outcome,[12],inactive
CN(C)N=O,outcome,[12],inactive
O=C(O)C(F)(F)C(F)(F)C(F)(F)C(F)(F)C(F)(F)C(F)(F)F,outcome,[12],inactive
same,outcome,[3],inactive
OCc1ccco1,outcome,[8],inactive
same,outcome,[13],inactive
same,outcome,[11],inactive
same,outcome,[12],inactive
O=C(NCO)NCO,outcome,[8],inactive
ClC1(Cl)C2(Cl)C3(Cl)C4(Cl)C(Cl)(Cl)C5(Cl)C3(Cl)C1(Cl)C5(Cl)C24Cl (centres undefined),outcome,[8],inactive
same,outcome,[9],inactive
same,outcome,[10],inactive
same,outcome,[4],inactive
COP(=O)(OC)OC,outcome,[7],inactive
same,outcome,[8],inactive
same,outcome,[9],inactive
ClC(Cl)=C(Cl)C(Cl)=C(Cl)Cl,outcome,[8],inactive
Oc1cccc2cccnc12,outcome,[12],inactive
same,AC50,[14],5.52 µM (active)
CCCCCCCCc1ccc(O)cc1,AC50,[12],12.2 µM (active)
same,outcome,[3],inactive
CC(C)(C)CC(C)(C)c1ccc(O)cc1,outcome,[2],inactive
same,AC50,[12],817 nM (active) and 676 nM (active) and 702 nM (active)
same,AC50,PGR (gene 5241),10.8 µM (active)
C=CCc1ccc(OC)cc1,outcome,[10],inactive
same,outcome,[12],inactive
same,outcome,[3],inactive
